# Results: PubChem BioAssay AID1851 (National Center for Advancing Translational Sciences (NCATS), 2009)
# Where “and” joins values, the source holds several entries; their conditions need not be identical. Equal values may be shown once. The whole screen tested about 16,000 compounds, of which about 5,700 (36%) were called active. Roughly 24% stayed inconclusive and do not appear here. The list shows a part of the results. Values without a mark were called inactive. Calls come from the whole dose curve; as a rule, active = well fitted curve in the direction sought with a large enough effect; inconclusive = small, poorly fitted or top-dose-only effect, or effect the other way; inactive = no such curve, though single readings can be large or run the other way.
# Molecular target: Cytochrome P450 1A2 (Homo sapiens) (UniProt P05177)
# Assay: Cytochrome panel assay with activity outcomes
# Conditions: recombinant CYP, pro-luciferin dealkylation, luminescence, p450-cyp1a2; series mostly up to 57.1 µM; activity, negative = inhibition: at the top concentration
# % is set by controls: 0 for no effect and ±100 for the full control effect.
# Chain of Cytochrome P450 1A2 (Homo sapiens) (P05177 whole entry, looked up): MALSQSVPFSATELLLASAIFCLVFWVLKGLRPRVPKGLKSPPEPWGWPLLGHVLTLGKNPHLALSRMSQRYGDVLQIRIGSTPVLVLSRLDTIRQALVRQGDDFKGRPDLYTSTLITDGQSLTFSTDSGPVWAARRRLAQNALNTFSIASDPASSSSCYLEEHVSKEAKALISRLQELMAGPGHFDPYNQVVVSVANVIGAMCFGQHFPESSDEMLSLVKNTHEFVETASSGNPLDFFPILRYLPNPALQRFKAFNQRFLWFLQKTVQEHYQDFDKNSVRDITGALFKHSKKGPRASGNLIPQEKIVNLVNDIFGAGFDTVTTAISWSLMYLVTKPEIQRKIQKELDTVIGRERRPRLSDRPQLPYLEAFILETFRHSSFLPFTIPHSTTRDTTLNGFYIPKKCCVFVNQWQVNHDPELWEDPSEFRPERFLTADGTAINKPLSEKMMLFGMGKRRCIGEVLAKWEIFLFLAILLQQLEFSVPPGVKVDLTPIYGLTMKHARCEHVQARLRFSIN
Compound,"activity, negative = inhibition",AC50
CCN(CC)CCCNC(=O)CC1Sc2ccccc2NC1=O (centres undefined),-13.3%,–
COc1ccc(C2N=C(N)N=C(N)N2c2ccccc2OC)cc1OC (centres undefined),1.06%,–
c1ccc2c(NC3CC3)nc(-c3ccoc3)nc2c1,–,0.316 µM (active)
N#Cc1ccc(C2=NC(C(F)(F)F)(C(F)(F)F)c3c(n(Cc4ccco4)c(=O)[nH]c3=O)N2)cc1,-5.04%,–
Cc1sc(NC(=O)C2CCCCC2)c(C#N)c1-c1ccccc1,–,5.01 µM (active)
CCN1C(=O)[C@@H]2[C@H]3C(=CC[C@@H]2C1=O)C1(OCCCO1)[C@H]1O[C@@H]1[C@H]3O,-2.44% [at 11.4 µM],–
C/C(=N\NC(=O)c1ccc(Cl)cc1)c1cccc(NC(=O)C(C)C)c1,–,3.55 µM (active)
COc1ccc(CCN=CC2=C(O)CC(C)(C)CC2=O)cc1,-18.3%,–
CC1CN(C(=O)c2cc3c(s2)CCC3)CC(C)O1 (centres undefined),–,12.6 µM (active)
COc1ccccc1CNC(=O)CCCn1c(=O)c2ccccc2n(CC(=O)NC2CCCC2)c1=O,0.328%,–
C=CCN1C(=NC(=O)CC)SC2CS(=O)(=O)CC21 (centres undefined),-14%,–
CCc1c(C)c2c(C)[nH]nc2oc1=O,–,5.01 µM (active)
COc1cc(C2C(C#N)=C(N)N(c3sc4c(c3C#N)CCCC4)C3=C2C(=O)CC(C)(C)C3)cc(OC)c1OC (centres undefined),-11%,–
Cc1cc2ccccc2c(=O)n1CC(=O)NCC(=O)N1CCCC1,-2.57%,–
COc1ccc(CNC(=O)Nc2cccs2)cc1OC,–,12.6 µM (active)
C[C@H](CO)NC(=O)[C@@H]1C[C@H]1[C@@H](NP(=O)(c1ccccc1)c1ccccc1)c1ccccc1,-9.59%,–
COCCN1C(=O)C(=O)/C(=C(/O)c2cccc(OC)c2)C1c1ccco1 (centres undefined),-13.8%,–
COC(=O)c1c(C)nc2ccccc2c1C(=O)O,-9.4%,–
CC(=O)N1CCN(c2nc(C)nc3sc4c(c23)CCC(C)C4)CC1 (centres undefined),–,15.8 µM (active)
CCNc1ncc2nc(C)c(=O)n(Cc3ccc(F)cc3)c2n1,–,1.58 µM (active)
Cc1cnc(CNc2ncncc2-c2c(C)noc2C)cn1,-8.28%,–
COCC(=O)N1CCN(c2ccc([N+](=O)[O-])cc2)CC1,-1.44%,–
COc1ccc(Cn2nnnc2C(c2ccccc2Cl)N2CCC(C(N)=O)CC2)cc1 (centres undefined),-13.2%,–
CCCn1nc(NC(=O)CC(C)C)c2cc3ccccc3nc21,–,1.58 µM (active)
CS(=O)(=O)N1CCC[C@@]2(CCN(c3ccccn3)C2)C1,-10.5%,–

Compound,"activity, negative = inhibition",AC50
O=C1C=C(NCCN2CCOCC2)CC(c2ccccc2)C1 (centres undefined),-25.1%,–
CC12CCC(C(=O)Nc3cccc4ccccc34)(C1Br)C2(C)C (centres undefined),–,22.4 µM (active)
COc1ccc(C(=O)N2CCC3(CCN(Cc4ccncc4)CC3)CC2)cc1,-15.5%,–
COc1ccc2[nH]cc(CCNc3nc(-c4ccoc4)nc4ccccc34)c2c1,–,0.398 µM (active)
Cn1c(=O)c2c(nc(N3CCN(c4ccccn4)CC3)n2Cc2ccc(Cl)cc2Cl)n(C)c1=O,-9.51%,–
O=C1CC(c2ccc(F)cc2)Cc2nc(NCC3CCCO3)ncc21 (centres undefined),–,22.4 µM (active)
O=C(NCCCCc1ccccc1)C1CC(c2ccccc2[N+](=O)[O-])=NO1 (centres undefined),–,2.24 µM (active)
Fc1cccc(C2NC(=S)NC3=C2N2CCC3CC2)c1 (centres undefined),-4.29%,–
O=C(O)c1ccc(Sc2nnnn2-c2ccccc2)c([N+](=O)[O-])c1,-12%,–
CN1CCN(c2ncc3nc(CCc4ccccc4)c(=O)n(Cc4ccc(F)cc4)c3n2)CC1,-18.2%,–
Clc1ccccc1C(Nc1ncccn1)Nc1ncccn1,-16.9% [at 11.4 µM],–
CN(C(=O)CC(NC(=O)c1ccccc1)(c1ccccc1)c1ccccc1)c1ccccc1,-7.59%,–
Fc1ccc(Nc2ccnc(-c3ccoc3)n2)cc1,–,1 µM (active)
C/C(CCN1CCCc2nc(C)c(C)cc21)=N\OC[C@@H](O)[C@@H]1O[C@@H]2OC(C)(C)O[C@@H]2[C@H]1O,1.1% [at 11.4 µM],–
O=C(Nc1ccccc1)N1CC2(CCN(C(=O)c3cc(C(F)(F)F)cc(C(F)(F)F)c3)CC2)C1,-6.53%,–
COc1cccc(Cn2c(=O)c(-c3cccc(C#N)c3)nc3cnc(Nc4ccccc4)nc32)c1,0.136%,–
Nc1ncnc2c1cnn2-c1ccccc1,–,6.31 µM (active)
Cc1ccc2c(c1)N(CCC(=O)NCCN1CCOCC1)C(=O)CO2,-15.2%,–
COc1cc(NS(=O)(=O)c2ccc(N)cc2)nc(OC)n1,1.22% [at 25.6 µM],–
Cc1ccc(S(=O)(=O)Nc2nc(C)c(NC(=O)Nc3ccc(Cl)cc3Cl)s2)cc1,-25.6%,–
Cc1ccc(-n2ccnc2SCC(=O)N(CC(C)C)C2CCS(=O)(=O)C2)c(C)c1 (centres undefined),-2.42%,–
CN(C)CCCN1c2ccccc2Sc2ccc3ccccc3c21,-2.18% [at 2.29 µM],–
COc1ccc(-c2cc3ccccc3n2CC(O)CNCCO)cc1 (centres undefined),-21.9%,–
Cc1ccc(/S(C)=N/S(=O)(=O)c2ccc(C)cc2)cc1 (centres undefined),-16.1%,–
Cc1cccc(CNc2ccnc(-c3ccccc3Cl)n2)c1,–,1.58 µM (active)

Compound,"activity, negative = inhibition",AC50
Cc1cccc(C)c1NC(=O)CCN1C(=O)C2C3CCC(C3)C2C1=O (centres undefined),1.26%,–
O=[N+]([O-])c1ccc(N2CCN(Cc3ccccc3)CC2)c(S(=O)(=O)N2CCOCC2)c1,-0.304%,–
Oc1c(Cl)cc(C(c2cc(Cl)c(O)c(Cl)c2)C(c2cc(Cl)c(O)c(Cl)c2)c2cc(Cl)c(O)c(Cl)c2)cc1Cl,–,0.794 µM (active)
CC(=O)NNc1cccc(Cl)n1,-17.3%,–
COc1ccc2c(c1)C(c1ccc([N+](=O)[O-])cc1)=NNC(c1ccco1)=N2,–,5.01 µM (active)
C=C(C)C1Cc2nc(N)nc(C)c2C1 (centres undefined),–,3.16 µM (active)
COc1ccccc1CNc1ccnc(-c2ccc(N(C)C)cc2)n1,–,0.794 µM (active)
O=c1oc2ccccc2cc1-c1csc(NN=C2CCCCC2)n1,–,0.891 µM (active)
O=C(Nc1cc(-c2nc3ccccc3s2)ccc1Cl)c1ccc2c(c1)OCO2,–,1.41 µM (active)
COc1ccc(NC(=O)c2cc3n(n2)C(C(F)(F)F)CC(c2ccc4c(c2)OCO4)N3)cc1OC (centres undefined),-4.17%,–
CCOc1c2ccc(C(=O)NCCCCc3ccccc3)cc2nn1C,–,2.51 µM (active)
COC(=O)C/C=C\[C@@H](C)[C@@H](/C=N\O[C@@H](C)c1cn([C@H](CO)Cc2ccccc2)nn1)NS(=O)(=O)c1ccc(C)cc1,-0.854% [at 11.4 µM] and -7.61% [at 11.4 µM],–
CC(=O)NC1(c2cccc(F)c2)CCN(CC(=O)NC2CCCCC2)CC1,-13.1%,–
Cc1onc(-c2ccccc2)c1C(=O)NC(CC(=O)O)c1ccc(OC(C)C)cc1 (centres undefined),-19.1%,–
O=C(O)CCCCCn1c(SCC(=O)N2CCCC2)nc2ccsc2c1=O,15.6%,–
COCC(=O)N1CCC2(CC1)CN(C(=O)Nc1ccccc1)C2,–,12.6 µM (active)
Cc1cc(CNC(=O)[C@@H]2C[C@H]2[C@@H](NP(=O)(c2ccccc2)c2ccccc2)c2ccccc2)nn1C,-17.4%,–
CC1=N/C(=C\c2ccc([N+](=O)[O-])cc2)C(=O)N1c1ccc(Cl)cc1,-20.6%,–
O=C(OC1CCN(c2ncc(C(F)(F)F)cc2Cl)CC1)c1cccc(C(F)(F)F)c1,-26.7%,–
COc1ccc(-c2nc3cnc(Nc4cccc(OC)c4)nc3n(CCC#N)c2=O)cc1,–,6.31 µM (active)
CCNc1ncc2nc(C)c(=O)n(CCc3ccccc3)c2n1,–,1.58 µM (active)
CC(C)N(CCNC(=O)C1CCC(=O)N1Cc1ccc(F)cc1)Cc1ccccc1 (centres undefined),-25.1%,–
O=C(O)Cc1c(O)ccc2ccccc12,-9.69% [at 11.4 µM],–
N#Cc1ccccc1-c1ccc2ncnc(NCCN3CCOCC3)c2c1,–,10 µM (active)
CCc1c(C(=O)NCc2ccc3c(c2)OCO3)[nH]c(C)c1C(C)=O,–,3.16 µM (active)

Compound,"activity, negative = inhibition",AC50
CN(C)c1ccc(-c2cncnc2NCc2cccs2)cc1,–,0.398 µM (active)
CC[C@@H]1OC(=O)[C@H](C)[C@H](O[C@@H]2C[C@](C)(OC)[C@H](O)[C@H](C)O2)[C@H](C)[C@H](O[C@@H]2O[C@@H](C)C[C@@H](N(C)C)[C@@H]2O)[C@](C)(O)C[C@H](C)[C@@H]2N[C@H](COCCOC)O[C@H]([C@@H]2C)[C@]1(C)O,-13% [at 25.6 µM],–
Cc1ccc(C(=O)NCCNc2ccc(Cl)cc2[N+](=O)[O-])o1,–,2 µM (active)
CC(C)Oc1ccc2ccccc2c1C=O,–,1.12 µM (active)
CO[C@H]1COC(=O)C/C=C\[C@H](C)COC(=O)[C@@H](OCc2ccccc2)/C=C\[C@@H]1C,-6.26% [at 11.4 µM],–
CNc1ccc(Br)cc(C(=O)/C=C/c2ccc3c(c2)OCO3)c1=O,–,3.16 µM (active)
CCN1C(=O)/C(=C/C=C2/SCCN2C)SC1=S,–,1 µM (active)
COCCn1c(=O)c(-c2ccccc2)nc2cnc(Nc3ccccc3)nc21,–,5.01 µM (active)
O=c1cc(N2CCN(c3ccccc3)CC2)[nH]c(=O)n1C1CCCCC1,-14.4%,–
CCOc1ccc(NC(=S)N(Cc2ccc(N(C)C)cc2)Cc2ccco2)cc1,–,1.26 µM (active)
CN1CCN(C(=O)C(C(=O)c2ccc(F)cc2)n2ccccc2=O)CC1 (centres undefined),-0.425%,–
Brc1ccc2cccnc2c1,–,2.51 µM (active)
CCNc1ncc2nc(CCc3ccccc3)c(=O)n(C3CC3)c2n1,–,3.16 µM (active)
CCCCC1CC(/C(C)=N/NC(N)=O)OC1=O (centres undefined),-23%,–
CCC(=O)Nc1ccc(C(=O)NNC(=O)c2cccs2)cc1,13.6%,–
COc1ccccc1CCn1c(=O)c(-c2cn(C)c3ccccc23)nc2cncnc21,–,1.26 µM (active)
CCN=C(Nc1cccc(F)c1)SC1CC(=O)N(c2ccc(OC)cc2)C1=O (centres undefined),–,6.31 µM (active)
CCCc1nnc(NC(=O)CN2C(=O)C3C4C=CC(C4)C3C2=O)s1 (centres undefined),-24.4%,–
O=C(O)/C=C\c1ccc(O)c(O)c1,0.538% [at 25.6 µM],–
COc1ccc(OC)c(Nc2nc(-c3cccc([N+](=O)[O-])c3)nc3ccccc23)c1,-29.1%,–
O=C(CN1CCN(S(=O)(=O)c2ccc(F)cc2)CC1)Nc1ccc(Cl)c(C(F)(F)F)c1,-20.6%,–
N#Cc1c(-c2ccc3c(c2)OCO3)ccn2nc(-c3cccc(C(F)(F)F)c3)nc12,–,0.0562 µM (active)
COc1ccc(C(=O)N2CCC3(CCCN(Cc4cc(C(F)(F)F)cc(C(F)(F)F)c4)C3)CC2)cc1,11.6%,–
CN[C@]1(C)[C@@H]2CC[C@@H](C2)C1(C)C,-2.74%,–
